Data reported in the supplement of paper PMC10849652.
About 7,900 targets were measured; listed, in parts, are those with a hit and a random draw of the rest. About 0.6% of all pairs of compound and target were hits.

Experiments:
Experiment in all cases: log2 fold change, soluble protein after heating vs DMSO (PISA); higher = thermal stabilisation; K562 cells, 10 uM, 30 min; active = over 0.2 and 3.5 SD of the protein, either way, in both replicates (recomputed)
[1] = compound: C1=CC=C(C=C1)[C@H](COC2=CC3=C(C=C2)NC(=O)N3)NC(=O)C4=CC=CN(C4=O)CC5=CC(=C(C=C5)F)F
In short: (§1)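 Soluble protein was quantified by TMTpro 16plex LC-MS/MS after channel sums were equalised. It was obtained as the supernatant after 21,000xg for 90 min from pooled aliquots of K562 cells (2×10^6 cells/mL, 10 μM compound, 30 min) heated for 3 min across 48°C-58°C and extracted in PBS with 0.5% NP-40 at 4°C. Thermal stability values are relative to control samples and come from duplicates. They are given as log2 fold changes.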

[2] = compound: CC1=C(SC2=C1C(=N[C@H](C3=NN=C(N32)C)CC(=O)N)C4=CC=C(C=C4)Cl)C
In short: as §1

[3] = compound: CC1=C2C(=CC=C1)N=C(N(C2=O)C3=CC=CC=C3C)CN4C=NC5=C(N=CN=C54)N
In short: as §1

[4] = compound: Cc1sc2c(c1C)C(c1ccc(Cl)cc1)=N[C@@H](CC(=O)OC(C)(C)C)c1nnc(C)n1-2
In short: as §1

[5] = compound: c1ccc([C@@H]2C[C@H]2NC2CCNCC2)cc1
In short: as §1

Measured: log2 fold change

LMBRD1 (UniProt Q9NUN5)
inactive: [1] 0.013 | [2] 0.099 | [3] 0.143 | [4] -0.178 | [5] 0.039

LEMD2 (UniProt Q8NC56)
Chain of UniProt Q8NC56 (Q8NC56 whole entry, looked up): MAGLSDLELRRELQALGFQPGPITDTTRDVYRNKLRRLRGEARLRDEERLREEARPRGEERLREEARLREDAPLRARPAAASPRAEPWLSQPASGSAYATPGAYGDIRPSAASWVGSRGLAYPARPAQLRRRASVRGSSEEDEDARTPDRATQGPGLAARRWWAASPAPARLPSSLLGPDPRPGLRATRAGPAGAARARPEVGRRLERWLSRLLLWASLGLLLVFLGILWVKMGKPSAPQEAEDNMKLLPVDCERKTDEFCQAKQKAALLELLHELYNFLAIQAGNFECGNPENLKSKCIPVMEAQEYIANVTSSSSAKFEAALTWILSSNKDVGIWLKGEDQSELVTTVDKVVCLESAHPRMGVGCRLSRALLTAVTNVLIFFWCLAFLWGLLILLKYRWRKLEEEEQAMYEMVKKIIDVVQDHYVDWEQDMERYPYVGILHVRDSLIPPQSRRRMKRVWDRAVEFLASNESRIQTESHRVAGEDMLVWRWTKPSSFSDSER
inactive: [1] -0.031 | [2] 0.136 | [3] 0.114 | [4] -0.017 | [5] 0.005

MAIP1 (UniProt Q8WWC4)
inactive: [1] 0.012 | [2] 0.075 | [3] 0.028 | [4] -0.026 | [5] 0.002

MDC1 (UniProt Q14676)
inactive: [1] -0.005 | [2] -0.045 | [3] -0.092 | [4] 0.068 | [5] 0.04

MAP4 (UniProt P27816)
inactive: [1] 0.028 | [2] -0.017 | [3] -0.058 | [4] 0.003 | [5] 0.037

KCTD2 (UniProt Q14681)
inactive: [1] 0.008 | [2] -0.01 | [3] 0.022 | [4] 0.195 | [5] 0.158

MAPK8 isoform 3 (UniProt P45983)
inactive: [1] -0.007 | [2] 0.151 | [3] 0.072 | [4] 0.061 | [5] -0.055

MCUR1 (UniProt Q96AQ8)
Chain of UniProt Q96AQ8 (Q96AQ8 whole entry, looked up): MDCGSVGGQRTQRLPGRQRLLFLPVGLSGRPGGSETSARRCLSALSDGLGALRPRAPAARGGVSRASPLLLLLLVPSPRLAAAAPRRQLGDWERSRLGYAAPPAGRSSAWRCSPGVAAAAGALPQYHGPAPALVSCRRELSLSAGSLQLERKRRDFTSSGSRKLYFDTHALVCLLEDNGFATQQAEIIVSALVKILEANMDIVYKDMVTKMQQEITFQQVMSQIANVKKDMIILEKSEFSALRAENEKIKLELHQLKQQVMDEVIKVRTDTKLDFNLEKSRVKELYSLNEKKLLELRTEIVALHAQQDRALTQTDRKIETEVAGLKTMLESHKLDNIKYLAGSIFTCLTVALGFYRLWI
inactive: [1] -0.02 | [2] 0.018 | [3] 0.007 | [4] -0.008 | [5] -0.023

INTS7 (UniProt Q9NVH2)
inactive: [1] -0.005 | [2] 0.086 | [3] 0.001 | [4] -0.085 | [5] -0.054

LRFN1 (UniProt Q9P244)
inactive: [1] -0.069 | [2] 0.183 | [3] 0.042 | [4] -0.02 | [5] -0.411

MARCKS (UniProt P29966)
inactive: [1] 0 | [2] -0.046 | [3] -0.066 | [4] -0.065 | [5] 0.031

KIF2C (UniProt Q99661)
inactive: [1] -0.062 | [2] -0.021 | [3] 0.094 | [4] 0.002 | [5] -0.029

IGFBP2 (UniProt P18065)
inactive: [1] -0.121 | [2] -0.101 | [3] 0.131 | [4] -0.295 | [5] 0.062

MAP3K20 (UniProt Q9NYL2)
Chain of UniProt Q9NYL2 (Q9NYL2 whole entry, looked up): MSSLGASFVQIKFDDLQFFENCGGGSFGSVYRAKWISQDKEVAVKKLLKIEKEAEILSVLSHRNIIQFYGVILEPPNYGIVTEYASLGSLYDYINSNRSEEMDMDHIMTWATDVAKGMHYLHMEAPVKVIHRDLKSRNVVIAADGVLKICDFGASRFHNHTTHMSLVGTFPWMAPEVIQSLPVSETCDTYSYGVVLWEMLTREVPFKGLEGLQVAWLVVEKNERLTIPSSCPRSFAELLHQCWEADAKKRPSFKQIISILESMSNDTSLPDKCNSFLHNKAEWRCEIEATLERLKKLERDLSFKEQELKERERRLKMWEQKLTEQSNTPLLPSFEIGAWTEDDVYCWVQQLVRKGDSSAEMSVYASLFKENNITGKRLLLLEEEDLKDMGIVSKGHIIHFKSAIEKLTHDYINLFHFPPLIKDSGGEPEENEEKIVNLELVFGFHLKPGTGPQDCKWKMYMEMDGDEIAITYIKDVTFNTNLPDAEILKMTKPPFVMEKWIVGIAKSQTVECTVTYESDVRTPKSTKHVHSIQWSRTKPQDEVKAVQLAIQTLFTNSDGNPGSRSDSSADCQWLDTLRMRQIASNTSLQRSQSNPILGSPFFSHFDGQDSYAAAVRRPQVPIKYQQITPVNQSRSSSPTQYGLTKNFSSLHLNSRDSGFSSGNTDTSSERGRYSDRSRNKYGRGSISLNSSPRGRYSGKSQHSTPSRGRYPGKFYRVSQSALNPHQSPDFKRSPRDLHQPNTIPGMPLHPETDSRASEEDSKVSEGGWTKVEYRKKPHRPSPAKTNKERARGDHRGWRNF
inactive: [1] 0.02 | [2] -0.037 | [3] 0.017 | [4] 0.005 | [5] 0.022

IKZF1 (UniProt Q13422)
Chain of UniProt Q13422 (Q13422 whole entry, looked up): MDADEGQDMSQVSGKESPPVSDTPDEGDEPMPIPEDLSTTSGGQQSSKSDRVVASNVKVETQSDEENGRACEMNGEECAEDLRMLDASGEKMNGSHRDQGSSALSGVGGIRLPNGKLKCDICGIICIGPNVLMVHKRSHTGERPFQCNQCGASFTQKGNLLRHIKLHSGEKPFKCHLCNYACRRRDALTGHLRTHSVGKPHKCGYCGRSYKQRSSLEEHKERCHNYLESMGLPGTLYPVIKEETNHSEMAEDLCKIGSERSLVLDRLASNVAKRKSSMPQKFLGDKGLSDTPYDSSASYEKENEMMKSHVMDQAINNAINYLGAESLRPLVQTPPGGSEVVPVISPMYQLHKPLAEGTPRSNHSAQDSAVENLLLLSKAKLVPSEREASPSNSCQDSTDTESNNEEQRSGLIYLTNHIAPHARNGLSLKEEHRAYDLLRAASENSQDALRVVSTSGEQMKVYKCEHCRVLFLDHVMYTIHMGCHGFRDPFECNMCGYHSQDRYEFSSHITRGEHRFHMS
inactive: [1] -0.011 | [2] 0.05 | [3] 0.15 | [4] -0.009 | [5] 0.014

LIMA1 isoform 4 (UniProt Q9UHB6)
inactive: [1] 0.002 | [2] 0.014 | [3] -0.002 | [4] -0.028 | [5] 0.034

LMF2 (UniProt Q9BU23)
inactive: [1] -0.001 | [2] -0.013 | [3] 0.097 | [4] -0.012 | [5] -0.053

MIA2 (UniProt Q96PC5)
inactive: [1] -0.036 | [2] 0.041 | [3] 0.02 | [4] 0.029 | [5] 0.027

KDM5D isoform 3 (UniProt Q9BY66)
inactive: [1] 0.2 | [2] 0.086 | [3] 0.102 | [4] -0.022 | [5] 0.037

IMMP1L (UniProt Q96LU5)
Chain of UniProt Q96LU5 (Q96LU5 whole entry, looked up): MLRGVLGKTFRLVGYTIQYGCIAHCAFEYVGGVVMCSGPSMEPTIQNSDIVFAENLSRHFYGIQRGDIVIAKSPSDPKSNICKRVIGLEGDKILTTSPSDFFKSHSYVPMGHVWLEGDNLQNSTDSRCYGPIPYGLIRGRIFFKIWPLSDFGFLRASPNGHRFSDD
inactive: [1] 0.054 | [2] 0.045 | [3] 0.101 | [4] -0.021 | [5] 0.024

MED1 (UniProt Q15648)
inactive: [1] -0.033 | [2] -0.009 | [3] 0.03 | [4] 0.079 | [5] 0.058

MICOS13 (UniProt Q5XKP0)
inactive: [1] -0.018 | [2] 0.07 | [3] -0.032 | [4] 0 | [5] 0.003

LUC7L (UniProt Q9NQ29)
inactive: [1] 0.011 | [2] -0.015 | [3] -0.011 | [4] 0 | [5] 0.027

KCTD10 (UniProt Q9H3F6)
inactive: [1] -0.014 | [2] -0.009 | [3] 0.007 | [4] -0.01 | [5] 0.03

MFN2 (UniProt O95140)
inactive: [1] 0.01 | [2] 0.038 | [3] 0.013 | [4] -0.026 | [5] 0.001

MARK3 (UniProt P27448)
inactive: [1] -0.042 | [2] 0.039 | [3] 0.104 | [4] 0.121 | [5] 0.004

KXD1 (UniProt Q9BQD3)
inactive: [1] -0.178 | [2] 0.079 | [3] 0.042 | [4] -0.079 | [5] 0.034

MAP3K4 isoform 2 (UniProt Q9Y6R4)
inactive: [1] -0.047 | [2] 0.026 | [3] 0.057 | [4] -0.034 | [5] 0.018

IPO9 (UniProt Q96P70)
inactive: [1] 0.018 | [2] 0.063 | [3] 0.014 | [4] -0.01 | [5] 0.079

KHDC4 (UniProt Q7Z7F0)
inactive: [1] -0.063 | [2] 0.129 | [3] 0.007 | [4] -0.061 | [5] -0.064

LAMP2 isoform 2 (UniProt P13473)
inactive: [1] 0.051 | [2] -0.015 | [3] 0.04 | [4] 0.052 | [5] 0.007

LNPK (UniProt Q9C0E8)
inactive: [1] 0.015 | [2] 0.015 | [3] 0.009 | [4] -0.01 | [5] 0.016

ITPRIP (UniProt Q8IWB1)
inactive: [1] -0.024 | [2] 0.096 | [3] 0.054 | [4] -0.081 | [5] 0.027

MED22 (UniProt Q15528)
inactive: [1] 0.013 | [2] 0.065 | [3] 0.013 | [4] 0.195 | [5] 0

KLHDC4 (UniProt Q8TBB5)
inactive: [1] 0.048 | [2] -0.074 | [3] -0.165 | [4] 0.084 | [5] -0.047

KIF11 (UniProt P52732)
inactive: [1] -0.044 | [2] -0.011 | [3] 0.074 | [4] 0.092 | [5] -0.027

IPO11 isoform 2 (UniProt Q9UI26)
inactive: [1] 0.048 | [2] 0.064 | [3] 0.01 | [4] 0.013 | [5] 0.001

KCT2 (UniProt Q8NC54)
Chain of UniProt Q8NC54 (Q8NC54 whole entry, looked up): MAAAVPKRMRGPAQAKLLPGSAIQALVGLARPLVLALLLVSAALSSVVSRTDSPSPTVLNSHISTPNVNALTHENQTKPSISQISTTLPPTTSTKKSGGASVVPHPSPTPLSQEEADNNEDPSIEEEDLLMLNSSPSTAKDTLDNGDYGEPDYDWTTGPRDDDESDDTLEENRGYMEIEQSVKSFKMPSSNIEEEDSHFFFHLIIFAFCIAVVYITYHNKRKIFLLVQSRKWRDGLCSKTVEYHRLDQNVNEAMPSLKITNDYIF
inactive: [1] 0.046 | [2] 0.024 | [3] -0.01 | [4] -0.014 | [5] 0.028

MED16 (UniProt Q9Y2X0)
Chain of UniProt Q9Y2X0 (Q9Y2X0 whole entry, looked up): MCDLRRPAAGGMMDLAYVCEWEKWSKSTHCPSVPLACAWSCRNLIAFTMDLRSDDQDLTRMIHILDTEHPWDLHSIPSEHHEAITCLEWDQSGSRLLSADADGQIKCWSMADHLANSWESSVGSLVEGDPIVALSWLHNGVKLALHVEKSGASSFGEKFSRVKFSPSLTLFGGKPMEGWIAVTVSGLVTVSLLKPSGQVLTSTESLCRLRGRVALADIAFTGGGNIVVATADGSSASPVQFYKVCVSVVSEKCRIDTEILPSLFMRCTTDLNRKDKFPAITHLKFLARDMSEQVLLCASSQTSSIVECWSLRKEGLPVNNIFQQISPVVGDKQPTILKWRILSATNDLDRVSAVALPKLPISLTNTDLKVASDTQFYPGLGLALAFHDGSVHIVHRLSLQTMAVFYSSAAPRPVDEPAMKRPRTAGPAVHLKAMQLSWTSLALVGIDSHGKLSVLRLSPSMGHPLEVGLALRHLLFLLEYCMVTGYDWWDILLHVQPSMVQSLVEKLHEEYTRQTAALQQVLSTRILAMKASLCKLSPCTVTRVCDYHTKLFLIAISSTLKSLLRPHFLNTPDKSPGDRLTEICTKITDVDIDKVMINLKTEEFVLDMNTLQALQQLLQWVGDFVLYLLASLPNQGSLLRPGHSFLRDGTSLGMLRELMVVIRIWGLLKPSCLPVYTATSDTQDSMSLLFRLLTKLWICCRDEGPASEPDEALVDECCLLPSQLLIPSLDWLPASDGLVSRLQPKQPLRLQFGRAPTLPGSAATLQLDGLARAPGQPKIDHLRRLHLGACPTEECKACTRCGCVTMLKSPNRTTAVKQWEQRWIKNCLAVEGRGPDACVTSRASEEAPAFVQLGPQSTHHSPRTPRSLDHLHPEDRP
inactive: [1] -0.048 | [2] 0.012 | [3] 0.043 | [4] 0.093 | [5] 0.019

MAP2K7 isoform 4 (UniProt O14733)
Chain of UniProt O14733 (O14733 whole entry, looked up): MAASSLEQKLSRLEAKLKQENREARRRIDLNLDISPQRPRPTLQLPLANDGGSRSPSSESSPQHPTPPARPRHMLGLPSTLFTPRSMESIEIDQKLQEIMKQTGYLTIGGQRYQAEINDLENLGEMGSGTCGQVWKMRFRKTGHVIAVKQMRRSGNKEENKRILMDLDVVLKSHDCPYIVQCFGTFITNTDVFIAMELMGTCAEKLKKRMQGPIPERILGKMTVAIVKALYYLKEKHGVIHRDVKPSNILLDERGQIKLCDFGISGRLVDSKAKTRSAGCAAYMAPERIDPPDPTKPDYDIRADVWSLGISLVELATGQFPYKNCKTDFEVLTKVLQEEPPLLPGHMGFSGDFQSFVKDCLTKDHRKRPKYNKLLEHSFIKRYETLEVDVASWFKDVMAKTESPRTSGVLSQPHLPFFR
inactive: [1] -0.009 | [2] 0.029 | [3] 0.065 | [4] 0.013 | [5] 0.044

METAP1D (UniProt Q6UB28)
inactive: [1] 0.106 | [2] -0.125 | [3] 0.083 | [4] 0.08 | [5] 0.127

KTN1 (UniProt Q86UP2)
inactive: [1] 0.005 | [2] -0.012 | [3] 0.019 | [4] 0.036 | [5] 0.001

MAPK9 (UniProt P45984)
inactive: [1] 0.015 | [2] 0.015 | [3] 0.039 | [4] -0.042 | [5] 0.004

MAP2K1 (UniProt Q02750)
inactive: [1] -0.01 | [2] 0.033 | [3] 0.099 | [4] -0.015 | [5] 0

LAMP2 (UniProt P13473)
inactive: [1] 0.022 | [2] -0.006 | [3] -0.041 | [4] -0.078 | [5] 0.074

IGF2BP2 (UniProt Q9Y6M1)
inactive: [1] 0.122 | [2] -0.271 | [3] -0.038 | [4] 0.25 | [5] 0.019

MFGE8 (UniProt Q08431)
Chain of UniProt Q08431 (Q08431 whole entry, looked up): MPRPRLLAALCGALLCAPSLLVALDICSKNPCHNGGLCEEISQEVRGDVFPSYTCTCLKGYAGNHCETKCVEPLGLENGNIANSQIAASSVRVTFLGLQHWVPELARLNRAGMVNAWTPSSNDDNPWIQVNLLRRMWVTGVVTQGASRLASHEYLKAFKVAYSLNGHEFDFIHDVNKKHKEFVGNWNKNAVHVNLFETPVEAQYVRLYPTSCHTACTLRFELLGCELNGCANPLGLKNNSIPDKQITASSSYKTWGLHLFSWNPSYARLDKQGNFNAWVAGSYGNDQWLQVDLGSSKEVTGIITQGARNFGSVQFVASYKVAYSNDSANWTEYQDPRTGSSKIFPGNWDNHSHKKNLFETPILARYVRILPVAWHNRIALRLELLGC
inactive: [1] 0.005 | [2] -0.051 | [3] -0.091 | [4] -0.068 | [5] -0.129

ITM2C (UniProt Q9NQX7)
inactive: [1] -0.077 | [2] 0.007 | [3] 0.122 | [5] -0.121

LDLR (UniProt P01130)
inactive: [1] -0.037 | [2] 0.014 | [3] 0.037 | [4] 0.022 | [5] 0.062

ME2 (UniProt P23368)
Chain of UniProt P23368 (P23368 whole entry, looked up): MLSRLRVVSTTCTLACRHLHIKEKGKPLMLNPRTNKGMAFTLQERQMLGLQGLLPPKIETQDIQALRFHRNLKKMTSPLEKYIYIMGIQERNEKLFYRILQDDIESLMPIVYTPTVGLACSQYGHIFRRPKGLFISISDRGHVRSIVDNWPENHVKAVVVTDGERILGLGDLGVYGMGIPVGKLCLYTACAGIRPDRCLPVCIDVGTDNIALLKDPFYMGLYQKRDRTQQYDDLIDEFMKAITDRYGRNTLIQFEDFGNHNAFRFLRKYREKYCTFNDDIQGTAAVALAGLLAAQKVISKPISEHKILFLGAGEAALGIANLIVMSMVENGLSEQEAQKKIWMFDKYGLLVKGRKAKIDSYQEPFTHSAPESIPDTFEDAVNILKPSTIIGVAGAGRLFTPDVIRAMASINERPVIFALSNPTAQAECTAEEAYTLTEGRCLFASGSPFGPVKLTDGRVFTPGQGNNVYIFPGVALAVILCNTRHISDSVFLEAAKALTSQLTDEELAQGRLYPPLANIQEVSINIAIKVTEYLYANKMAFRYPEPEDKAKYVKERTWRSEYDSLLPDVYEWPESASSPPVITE
inactive: [1] 0.046 | [2] 0.073 | [3] 0.078 | [4] -0.086 | [5] 0.09

MFSD1 isoform 6 (UniProt Q9H3U5)
inactive: [1] 0.001 | [2] 0.045 | [3] 0.043 | [4] -0.029 | [5] 0.039

INPP5B (UniProt P32019)
inactive: [1] -0.067 | [2] 0.056 | [3] 0.024 | [4] 0.086 | [5] -0.035

MFF (UniProt Q9GZY8)
inactive: [1] -0.013 | [2] 0.041 | [3] 0.064 | [4] -0.017 | [5] -0.001
